CHX counter – affects cycloheximide protein synthesis inhibition readout, counter-screen. cell reporter, cycloheximide protein synthesis inhibition counterscreen. max response, %. 300,000 tested, 12% active; in the data active = max response mostly above about 13%, no sharp cut-off; inactive = mostly below about 14%; also: read at 38.3 µM for the half of the compounds with a filed dose; 0% is about no effect
AmpC no deterg – AmpC beta-lactamase inhibition without detergent; P00811; AmpC nitrocefin hydrolysis, absorbance 480 nm, 0.0001% Triton; Potency, µM (titrated, usually from 57.1 µM), for inactives: at the top dose activity change, negative = inhibition, most hits filed as inhibitors; 330,000 tested, 0.52% active; AID 485341;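 also: potency is read from the fitted curve at half-maximal effect; plate controls were no compound for no effect and no enzyme for full effect; nearly all actives have a fitted effect of over 20% in size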
Target sequence (P00811 whole entry, looked up): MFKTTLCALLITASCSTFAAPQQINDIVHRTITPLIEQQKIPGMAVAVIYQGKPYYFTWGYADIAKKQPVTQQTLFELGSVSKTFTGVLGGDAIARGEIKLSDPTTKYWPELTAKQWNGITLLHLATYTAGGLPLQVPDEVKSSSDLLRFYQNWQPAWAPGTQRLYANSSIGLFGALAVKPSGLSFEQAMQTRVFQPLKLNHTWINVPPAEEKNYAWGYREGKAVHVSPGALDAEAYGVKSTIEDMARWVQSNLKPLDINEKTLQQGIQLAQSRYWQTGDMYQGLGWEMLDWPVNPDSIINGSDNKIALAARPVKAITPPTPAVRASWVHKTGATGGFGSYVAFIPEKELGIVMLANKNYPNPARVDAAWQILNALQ
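20 mM phosphate pH 7.0 + 0.01% (detergent screen) or 0.0001% Triton X-100; 5.3 nM AmpC reagent; cpd preinc 15 min RT; nitrocefin (800 uM stock) to start; A480 q20 s × 4 min; Activity was normalised to no-enzyme and no-compound control wells.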
Shiga toxin inh – Shiga toxin inhibition. Vero cells, Shiga toxin protein synthesis inhibition reporter. inhibition, % at 38.7 µM. 290,000 tested, 9.2% active. AID 2315; in the data active = inhibition mostly above about 28%, no sharp cut-off; inactive = mostly below about 43%; also: 0% is about no effect
AmpC inh detg – blocks E. coli AmpC beta-lactamase in detergent assay; AmpC hydrolysis of nitrocefin, absorbance 480 nm, 0.01% Triton; AID 485294; Potency, µM (doses to about 114 µM), without a hit: at the top dose activity change, negative = inhibition, usual class: inhibitors; 370,000 tested, 0.041% active; P00811;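 also: potency is read from the fitted curve at half-maximal effect; 0% = no-compound wells and -100% = no-enzyme wells; nearly all actives have a fitted effect of over 25% in size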
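AmpC (5.3 nM in the dispensed reagent) in 20 mM phosphate pH 7.0 with 0.01% (detergent screen) or 0.0001% Triton X-100 was preincubated with compounds for 15 min at room temperature. Nitrocefin was then added from an 800 uM solution, and hydrolysis was followed at 480 nm.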
NS1 function inh – inhibitors of influenza NS1 protein function | Potency, µM (doses to about 46.1 µM), for the others: at the top dose activity, positive = more growth | 270,000 tested, 0.4% active | AID 2326; calls by dose curve; also: potency is read from the fitted curve at half-maximal effect; actives are rising curves; nearly all actives have a fitted effect of over 50% in size
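Compounds were scored for reversing the slow growth caused by influenza A NS1 in S. cerevisiae, measured by optical density at 600 nm. Assay medium contained 2% galactose at pH 6.0; NS1-free yeast of the same strain were the positive control.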
The depositor's hits bear a star; ? = inconclusive; · = no result given; + = active, no number. This is one part of a sample in which hits are shown more often than they occur. Unless noted, calls follow the shape of the dose curve; as a rule, active = well fitted curve in the direction sought with a large enough effect; inconclusive = small, poorly fitted or top-dose-only effect, or another doubt; inactive = no such curve, though single readings can be large; an effect the other way counts as inactive or inconclusive.

SMILES | CHX counter | AmpC no deterg | Shiga toxin inh | AmpC inh detg | NS1 function inh
Cc1ccc(S(=O)(=O)N2CCCCC2)cc1C(=O)NCCCN1CCOCC1 | -5 | 62% | -12 | 3% | 9%
CC(C)CC(=O)Nc1cccc(-c2csc(-c3ccccc3)n2)c1 | 39* | -24% | + | 2% | -10%
COc1ccccc1N1C(=O)S/C(=C\c2cc(C)n(C)c2C)C1=O | 29* | 21% | 56* | -3% | 4%
c1ccc(SCCN2CCc3ccccc3C2)cc1 | 27* | -4% | 16 | -15% | 3%
Cc1ccc(NC(=O)Cn2cc(C(=O)C3CC3)c3ccccc32)cc1C | · | · | · | -1% | ·
CCOC(=O)c1c(-c2ccc(C)cc2)csc1NC(=O)c1cc(=O)c2cc(C)c(C)cc2o1 | · | · | · | -2% | ·
Cc1ccc(C(=O)/C=C\Nc2ccc(C)c(C)c2)cc1 | 100* | -24% | 109* | -15% | 9%
COc1ccc(C(=O)c2c[nH]c(C(=O)N=CN(C)C)c2)cc1 | 20* | -30% | 42* | 3% | ·
O=C(Nc1cccc2c1CCCC2)c1cccc(F)c1 | -3 | -28% | -5 | ? | -38%
O=C(N/N=C/c1ccsc1)c1cc(-c2cccs2)nc2ccccc12 | 1 | -24% | -7 | 6% | 25%
C[C@H]1COC(=O)[C@H](CC(=O)OC(C)(C)C)C/C=C\C[C@@H](CC(=O)N[C@@H](CO)Cc2ccccc2)C(=O)N1 | · | 194% | · | · | ·
Cc1ccc(/C(O)=C2/C(=O)C(=O)N(CCN3CCOCC3)C2c2cccnc2)cc1 (stereo not drawn) | -2 | -26% | 12 | ? | 11%
CCOC(=O)C1CCN(Cc2oc(CO)cc(=O)c2O)CC1 | 15 | -7% | 33* | 2% | -5%
CCCCCC(=O)Nc1ccc(-c2nnc3n2CCCCC3)cc1 | 2 | 33% | -19 | -6% | -6%
CC1(C)[C@@H]2CC[C@]1(C)CN(CCC[N+](C)(C)C)C2 | · | · | · | · | -3%
Cc1csc(NC(=O)/C=C/c2ccc3c(c2)OCO3)n1 | 74* | -25% | 91* | -3% | 0%
O=C(N/N=C/c1cc([N+](=O)[O-])ccc1O)Nc1ccccc1 | 11 | -28% | 15 | 0% | -3%
COC(=O)Cc1ccc2sc(-c3ccccc3)nc2c1 | 62* | 20% | 73* | 0% | -10%
Cc1c(Cl)cccc1Nc1nc(N)nc(CSc2nc3ccccc3s2)n1 | 1 | -24% | -6 | 3% | 12%
CC(=O)Nc1ccc(-c2csc(NC(=O)CCCc3cccs3)n2)cc1 | 9 | -25% | 28 | -1% | 16%
Cc1ccc(NC(=O)C2OCCc3ccccc32)cc1Cl (stereo not drawn) | 18* | -54% | 58* | ? | -7%
C[C@@H](NC(=O)c1nc[nH]c1C(=O)NCc1ccccc1)c1ccccc1 | · | 6% | · | 5% | ·
O=C(COc1ccccc1Cl)NC(=S)N1CCc2ccccc21 | 50* | -40% | 57 | -5% | -16%
Cc1ccc(NC(=O)N(CCC(=O)O)Cc2ccccc2)cc1 | -1 | -2% | -9 | -6% | 5%
O=C(N/N=C/c1ccc([N+](=O)[O-])cc1)c1cccc2cc[nH]c12 | 16* | -22% | 21 | -9% | ·
SMILES | CHX counter | AmpC no deterg | Shiga toxin inh | AmpC inh detg | NS1 function inh
O=C(/C=C/c1ccc(Cl)cc1Cl)Nc1ccncc1 | 50* | -34% | 96* | -2% | -16%
COc1ccc(C(=O)Nc2ccc3nc4n(c(=O)c3c2)CCCCC4)cc1OC | · | · | · | 37% | ·
COC(=O)c1ccc(C#Cc2ccccc2)o1 | 56* | -9% | 31 | -7% | -9%
O=C(O)c1cccc(Cn2c(Cl)c(/C=N/Nc3ccccc3)sc2=O)c1 | 8 | -26% | 49 | -11% | ·
CC1(c2ccc(OC(F)F)cc2)NC(=O)N(/N=C/c2c(O)ccc3ccccc23)C1=O (stereo not drawn) | 5 | -20% | -2 | 6% | -2%
Nc1ccc(NC(=O)NC2CCCCC2)cc1 | 38* | -12% | 61* | 7% | 0%
COC(=O)c1ccc(/C=N/NC(=O)c2ccccc2Cl)cc1 | 42* | -26% | 47* | -10% | 0%
CC(C)(C)NC(=O)c1ccc2c(c1)C(=O)N(C1CCCCC1)C2=O | 48* | 21% | 80* | -6% | -6%
O=C(O)c1ccc(CSC2CCCCC2)cc1 | 6 | -19% | -6 | -10% | -40%
CN(C)c1ccc(N=Nc2ccccc2C(=O)OCC(=O)N(C)C2CCCCC2)cc1 | 27* | 16% | 29* | -12% | -3%
O=C(c1cc(-c2ccccc2)nc2ccccc12)N1CCN(c2ccccc2O)CC1 | 15* | 15% | 46* | -10% | -42%
COCCNc1c(-c2cc3ccc(C)c(C)c3[nH]c2=O)nc2ccccn12 | 42* | -8% | 63* | 6% | 2%
COc1cc(C)ccc1OCCCOc1c(Cl)cccc1Cl | 18* | -16% | 60 | -1% | -22%
CS(=O)(=O)Nc1ccccc1C(=O)NC1CC2CCC1C2 (stereo not drawn) | 0 | -15% | -19 | 0% | 4%
CCOc1ccccc1N1CCN(S(=O)(=O)c2ccc(Cl)s2)CC1 | 17* | -20% | 35* | -5% | -41%
C/C(=N\NC(=O)c1csc(C)c1C)c1ccc(C)s1 | 38* | -7% | 38* | -9% | 6%
COc1nc(-c2ccccc2)ccc1-c1noc(C)n1 | 62* | · | 72* | 5% | -43%
CN1/C(=C\C=Nc2ccccc2)C(C)(C)c2ccccc21 | -2 | -20% | -16 | -4% | -32%
Cc1ccc(NC(=O)CN2CCOCC2)c(Br)c1 | 23* | -5% | · | -14% | -5%
CCC(=O)c1ccc(OCC(=O)Nc2ccc3c(c2)OCCO3)cc1 | · | -30% | · | · | ·
CN1CCN(C(=O)COCc2cc(-c3ccc4c(c3)OCO4)on2)CC1 | 18* | 8% | 23* | -4% | 1%
COc1ccccc1NS(=O)(=O)c1cccc(C(=O)N2CCN(Cc3ccc4c(c3)OCO4)CC2)c1 | · | ? | · | -13% | ·
C/C(=N\NC(=O)CSc1nc2ccccc2o1)c1ccc(O)cc1 | 45* | -31% | 114* | -9% | ·
O=C(O)CCC(=O)Nc1ccc(-c2nc3ccc(C(=O)c4ccccc4)cc3[nH]2)cc1 | 21* | -39% | · | -6% | -9%
O=C(NCc1ccccn1)C(=O)Nc1ccccc1 | 23* | -9% | 67* | 2% | -4%
SMILES | CHX counter | AmpC no deterg | Shiga toxin inh | AmpC inh detg | NS1 function inh
N#C/C(=C/c1cccc(O)c1)C(=O)NCc1ccc(Cl)cc1 | -3 | 20µM* | 12 | -2% | -57%
Cc1cccc(N2CCN(C(=S)Nc3ccc4nc5n(c(=O)c4c3)CCCCC5)CC2)c1C | -8 | 9% | -3 | -7% | 10%
COc1ccc(N=c2ssnc2Cl)cc1 | 18* | -27% | 37* | ? | -26%
CCc1ccc(OCCCC(=O)Nc2ccc(N3CCCCC3)cc2)cc1 | -3 | -18% | -15 | 2% | 6%
O=C(O)c1ccc(Nc2nc(-c3ccccc3)cs2)cc1 | 27* | -18% | 112* | 2% | ·
CCCSc1nc2sc3c(c2c(=O)n1Cc1ccccc1)CC(C)(CC)OC3 (stereo not drawn) | · | · | · | 17% | ·
